In PubChem BioAssay (NCI):
The panel holds about 79,000 compounds, 15% with a hit somewhere; the sample as a whole holds those more often. Unmarked numbers belong to inactive results. Calls of active or inactive are those of the source. Cut-off read from the data, not from the text of the source: active = growth inhibition above about 70%; inactive = the rest.

Legend:
[1] = NCI Yeast Anticancer Drug Screen. Data for the rad50 strain (AID 155);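 note: 0% = growth of vehicle-only cultures of the same strain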; conditions: S. cerevisiae rad50 strain growth inhibition; at 50.0 µM; active compounds read high
Summary of the method: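 Cells are treated with compound, grown, and their growth is then scored against vehicle-only cultures of the same repair-deficient yeast strain.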

[2] = NCI Yeast Anticancer Drug Screen. Data for the mec2-1 strain (AID 157); conditions: S. cerevisiae mec2-1 strain, at 50.0 µM, active compounds read high
Summary of the method: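 Test agents were screened against the mec2-1 yeast strain, with defined DNA repair or cell cycle alteration. Growth was scored as inhibition against vehicle-only controls.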

[3] = NCI Yeast Anticancer Drug Screen. Data for the sgs1 mgt1 strain (AID 161);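 note: 0% = growth of cultures given vehicle only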; conditions: S. cerevisiae sgs1 mgt1 strain, at 50.0 µM, active compounds read high
Summary of the method: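 Inhibition of yeast growth, normalised to vehicle-treated controls, is reported for a strain bearing genetic alterations in DNA damage repair.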

[4] = NCI Yeast Anticancer Drug Screen. Data for the cln2 rad14 strain (AID 165);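 note: 0% = growth equal to vehicle treated cultures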; conditions: S. cerevisiae cln2 rad14 strain, at 50.0 µM, active compounds read high
Summary of the method: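 Growth of compound-exposed yeast (cln2 rad14 genotype) measured and expressed as inhibition relative to vehicle.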

[5] = NCI Yeast Anticancer Drug Screen. Data for the bub3 strain (AID 167); conditions: S. cerevisiae bub3 mutant strain, at 50.0 µM, active compounds read high
Summary of the method: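 Part of a panel of yeast mutants defective in DNA damage repair or cell cycle regulation. Each strain is grown with compound, and inhibition is calculated relative to solvent-treated cultures.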

[6] = NCI Yeast Anticancer Drug Screen. Data for the mlh1 rad18 strain (AID 175); conditions: S. cerevisiae mlh1 rad18 strain growth inhibition; at 50.0 µM; active compounds read high
Summary of the method: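 In this whole-cell yeast screen, a strain with altered DNA damage repair is challenged with compound, and its growth is measured against matched vehicle-treated controls.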

SMILES	growth inhibition [1]	growth inhibition [2]	growth inhibition [3]	growth inhibition [4]	growth inhibition [5]	growth inhibition [6]
CCOC(=O)C(NC(C)=O)C(C)O (stereo unspecified)	5.85%	3.95%	5.05%	3.85%	2.95%	-0.75%
COc1cc(OC)c(C(C)=O)c(C(C)=O)c1	-15.8%	-13.6%	-13.6%	-5.3%	-10.6%	-2.55%
O=C(O)/C(O)=C(/O)C(=O)O.[NH-]C1CCCCC1[NH-].[Pt+2]	27.3%	29.1%	28.4%	16.1%	26.9%	25.6%
COc1cc(NCCCCCCN(C)C)c2ncccc2c1	-17.4%	-21.2%	-3.1%	-19.4%	5.8%	-14.8%
O=C(Nc1ccc(Cl)cc1)OC(C(=O)c1ccccn1)c1ccccn1 (stereo unspecified)	0.25%	13.7%	-17.6%	5.75%	7.1%	8.5%
O=C(Nc1nc(=S)[nH][nH]1)C(=O)C(C(=O)c1ccc2ccccc2c1)C1OC(=O)c2ccccc21 (stereo unspecified)	28.6%	23.3%	-6.5%	-14.3%	3.75%	28.8%
CCN(CC)CCn1c(C(C)(C)C)nc2ccccc21	-9.15%	-20.8%	-24.1%	-6.25%	-15.8%	-10.9%
O=C(CCC(=O)Nc1cc(Cl)ccc1Cl)CC(=O)c1ccc([N+](=O)[O-])cc1	10.1%	28.9%	4.35%	13.8%	-2%	40.4%
CN1CCN(C(=O)/C(=C/c2ccccc2)NC(=O)c2ccccc2)CC1	-6.8%	4%	8.05%	-12.7%	0.1%	8.1%
O=C(Nc1ccccc1O)C(O)C(O)C(O)C(O)CO (stereo unspecified)	35%	30.7%	38.8%	23.2%	52.1%	58.8%
CC(=O)NCCCCN(CCCNC(C)=O)C(=O)CNS(=O)(=O)c1cccc2c(N(C)C)cccc12	-11.2%	-17.1%	16.2%	2%	17.6%	-8.65%
[N-]=[N+]=NC12CC3CC4C5CC(CC41)CC2[C@H]5C3	13.1%	-5.35%	-6.1%	-0.55%	-17.1%	-14.4%
CSc1nc(SC)c2c(C(N)=S)[nH]nc2n1	23.3%	20.9%	47%	19.7%	18.6%	23.6%
CC(=O)CC(=O)CCCCCCCCCCCC(=O)CC(C)=O	-5.15%	-15.4%	-5.45%	-0.1%	13.5%	10.4%
CCCCCCCCSCCCC(=O)O	-16.9%	-22.8%	-10.8%	-11.3%	-27.7%	-29.2%
NC(=O)c1csc(C2OC(CO)CC2O)n1 (stereo unspecified)	4.55%	-2.95%	-2.45%	-6%	0.2%	-2.1%
CC(C)CC1=C(C(=O)c2ccoc2)CC(C)C1 (stereo unspecified)	6.55%	-7.6%	-18.9%	12.1%	25.9%	-7.1%
CC(C)CCNCC(C)(C)OC(=O)c1ccc([N+](=O)[O-])cc1	34.6%	19.2%	51.9%	31.3%	30.4%	33.2%
CC1OC(c2ccc(Cl)cc2Cl)OC1C (stereo unspecified)	6.45%	-0.9%	2.65%	0.7%	0.95%	1.5%
O/N=C(/CN1CCOCC1)c1ccccc1	-7.25%	7.9%	-0.25%	-20.9%	8.4%	0%
CN(C)CCOC(=O)C(O)C1CCCCC1 (stereo unspecified)	-14.3%	12.8%	5.5%	18.4%	15.2%	-19.9%

SMILES	growth inhibition [1]	growth inhibition [2]	growth inhibition [3]	growth inhibition [4]	growth inhibition [5]	growth inhibition [6]
COC(=O)CCC(=O)CC(=O)C(=O)Nc1c(Cl)cc([N+](=O)[O-])cc1Cl	11.4%	-17.1%	0.5%	24.1%	-4.5%	3.8%
COC(=O)C1=C(C)N(NC(=O)c2ccccc2)C(C)(O)C12CCOC2=O (stereo unspecified)	1.25%	-8.35%	5.85%	-53%	-9.65%	-5.15%
COC(=O)/C=C(/C(=O)OC)N(O)C(=O)CN1C(=O)c2ccccc2C1=O	-16%	-15.9%	-18.7%	-17.3%	-5.85%	-23.2%
CCN(CC)CCNC(=O)c1ccc(C)c(OCc2ccccc2)c1[N+](=O)[O-]	-9.4%	-9.25%	26.6%	-26.8%	34.8%	-19.6%
Nc1cc(=O)n(C2OC(CO)C(O)C2O)cn1 (stereo unspecified)	6.85%	-8.35%	-0.3%	-39.4%	-19.4%	8.05%
CCOC(=O)/C=C\[C@H]1OC(C)(C)O[C@H]1[C@H](O)[C@H]1COC(C)(C)O1	-22.3%	-14.1%	-15.4%	38%	-11.8%	-9.6%
CCOc1ccc(/C=C2\N=C(c3ccc([N+](=O)[O-])cc3)OC2=O)cc1	11.2%	19.8%	3%	3.45%	15.6%	8.15%
O=S1(=O)CCCC1C(O)c1ccccc1 (stereo unspecified)	13.8%	-5.75%	-8.85%	-60.2%	1.55%	-15.1%
O=C(O)/C=C\C(=O)Nc1ccc(C(=O)NCC(=O)O)cc1	-22.9%	-4.8%	-0.85%	-20.8%	-11.8%	-7.05%
Cc1ccc(N=C(NN(C)C)C(c2ccccc2)c2ccccc2)cc1	2.55%	-20.1%	7.95%	-18.9%	15.4%	-14.2%
COc1ccc(/C(=C/n2ccnc2)C(=O)c2ccc(OC)c(OC)c2)cc1	-41.6%	-18.7%	-44.8%	5.8%	-25.4%	-44.5%
CSc1c(S(C)=O)[nH]c2cc(Br)cc(Br)c12 (stereo unspecified)	84.2% (active)	89.3% (active)	88.7% (active)	71.6% (active)	89.4% (active)	85.2% (active)
Nc1ncnc2c1ncn2CCC(COCc1ccccc1)COCc1ccccc1	40.8%	0.4%	50.8%	-10%	4.6%	11.7%
NC(CCCCNCc1ccccc1O)C(=O)O (stereo unspecified)	10%	14.2%	-1.7%	7.45%	20.7%	25.9%
Oc1c(Cl)cc(Cl)cc1C=Nc1ccc2c(ccc3c4ccccc4ccc23)c1	7.95%	2.4%	-2.4%	-41.4%	6.55%	15.1%
O=CNC(CSC(=O)c1ccccc1)C(=O)O (stereo unspecified)	-0.35%	-3.75%	-7.2%	-15.2%	-11.7%	-12.7%
CSc1n[nH]c(N)c1C(=O)Nc1ccc(C)cc1	19.9%	10.8%	39.5%	22.4%	49.2%	10.6%
C/C(=N/NC(=O)c1ccccc1)C(=O)c1ccccc1	-4.4%	-12.2%	-2.65%	-1.2%	6%	-0.15%
CCCC(O)(Cc1ccccc1)c1ccccc1 (stereo unspecified)	-39%	-25.5%	-15.2%	-3.45%	-15.2%	-14%
CCCNc1ncnc2ncn(C)c12	12.4%	-1.6%	-12.9%	5.05%	7.35%	0.35%
